# Screening results deposited in PubChem BioAssay by National Center for Advancing Translational Sciences (NCATS).
# HT1080-NT tox – qHTS for induction of synthetic lethality in tumor cells producing 2HG: qHTS for the HT-1080-NT fibrosarcoma cell line; HT-1080-NT fibrosarcoma viability, CellTiter-Glo ATP luminescence, 48 h; Potency, µM (doses to about 46.1 µM), most hits filed as cytotoxic; actives 1.6% (n = 360,000);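 further: NT is the 2HG producing partner of a matched IDH1 knockdown line; nearly all actives have a fitted effect of over 55% in size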
#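 Viability by CellTiter-Glo luminescence after 48 h compound exposure at 37C of HT-1080-NT cells (750/well, RPMI, 5% FBS). % activity scaled between DMSO wells and medium-only wells, then curve-fitted and categorized by curve class.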
# HT1080 IDH1KD tx – qHTS for induction of synthetic lethality in tumor cells producing 2HG: qHTS for the HT-1080-IDH1KD cell line. actives 2% (n = 360,000). Potency, µM (highest dose often 46.1 µM), most hits filed as cytotoxic. AID 686971, 2013. HT-1080 IDH1 knockdown viability, ATP luminescence, 48 h
#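 Using the IDH1-knockdown HT-1080 line run in the same batch and compound series as the NT line, viability after 48 h at 37 °C was determined by CellTiter-Glo luminescence and expressed as % activity.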
# KB-3-1 tox – qHTS assay for MDR1-selective chemotherapeutics: Primary screen using the parental adenocarcinoma cell KB-3-1; Potency, µM (doses to about 46.1 µM), hits mostly cytotoxic; actives 1.4% (n = 400,000); KB-3-1 viability, CellTiter-Glo ATP luminescence, 72 h; further: nearly all actives have a fitted effect of over 60% in size
#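 72 h, 37 °C compound treatment of KB-3-1 parental cells; CellTiter-Glo added, 10 min, luminescence read. Data corrected against DMSO-only plates and normalized before curve fitting.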
# SW480 rereplic – A quantitative high throughput screen for small molecules that induce DNA re-replication in SW480 colon adenocarcinoma cells. actives 1.8% (n = 340,000). Potency, µM (series often up to 46.1 µM), actives largely listed as activators. SW480 DNA re-replication, Hoechst DNA content imaging, 48 h. AID 624297, 2012; further: nearly all actives have a fitted effect of over 55% in size
#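 Hoechst fluorescence of nuclei (405 nm excitation, 500-530 nm emission) measured by plate-scanning imager after 48 hr compound exposure at 37 C; re-replication scored as increased number of nuclei with elevated intensity.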
# KB-V1 MDR tox – qHTS assay for MDR1-selective chemotherapeutics: Primary screen using the drug-selected MDR subline cells KB-V1; KB-V1 MDR cells viability, CellTiter-Glo, 72 h; Potency, µM (top dose mostly 46.1 µM), actives largely listed as cytotoxic; actives 3.4% (n = 400,000); AID 1347076, 2019; further: nearly all actives have a fitted effect of over 60% in size
#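 Potencies derive from concentration-effect curves fitted to normalized luminescence (CellTiter-Glo) of KB-V1 cells treated for 72 h at 37 degrees C in phenol-red-free DMEM containing 10% FBS.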
# MCF10A rereplic – A quantitative high throughput screen for small molecules that induce DNA re-replication in MCF 10a normal breast cells; AID 624296, 2012; Potency, µM (series often up to 46.1 µM), hits mostly activators; actives 2.9% (n = 350,000); MCF 10A DNA re-replication, Hoechst nuclear intensity, 48 h; further: nearly all actives have a fitted effect of over 50% in size
# A number is an active result; i = inactive; ? = inconclusive; nt = no result given; ! = not active in a repeat; [ ] = another dose, or the depositor's remark. Most compounds without a hit are left out; they make up all but 7.9% or so of the library. The call rests on the fitted dose curve; in most records, active means well fitted curve in the direction sought with a large enough effect; inconclusive means small, poorly fitted or top-dose-only effect, or another doubt; inactive means no such curve, though single readings can be large; an effect the other way counts as inactive or inconclusive.
SMILES,HT1080-NT tox,HT1080 IDH1KD tx,KB-3-1 tox,SW480 rereplic,KB-V1 MDR tox,MCF10A rereplic
COc1cc2c(cc1NC(=O)C(C)Sc1cccc[n+]1[O-])oc1ccccc12 (centres undefined),i,?,i,i,i,i
O=C(CN1C(=O)C2(SCC(=O)N2c2ccc(F)c(F)c2)c2ccccc21)Nc1ccccc1F (centres undefined),nt,nt,i,nt,i,nt
COc1ccccc1OCc1ccc(C(=O)N2CCN(C(=O)c3ccco3)CC2)cc1,i,i,i,i,5.2µM,i
COC(=O)c1sc(N2C(=O)c3oc4ccccc4c(=O)c3C2c2cccs2)nc1C (centres undefined),i,i,18µM,i,?,?
Cc1csc(NC(=S)NC(=O)c2ccccc2)n1,i,i,i,i,i,i
COc1ccccc1-c1cc2nc(-c3ccccc3)cc(N3CCN(C(=O)c4ccco4)CC3)n2n1,i,i,16µM,nt,?,nt
CCCCN(C)C(=O)c1cn(-c2cccc(OC)c2)c(=O)c2ccccc12,i,i,i,i,i,i
CCN(CC(=O)Nc1cc(Cl)ccc1C)C(=O)CC1CCCC1,i,i,i,i,i,i
CCOc1cc(/C=N/NC(=O)c2cc(C)n(-c3ccc(F)cc3)c2C)ccc1O,i,i,?,i,i,i
CCCCCn1cnc2c(sc3nc4c(cc32)CSC(C)(C)C4)c1=O,i,i,i,i,15µM,i
CCc1c(C)nc(N)n2c(SCC(=O)Nc3ccccc3OC)nnc12,i,i,i,i,?,i
C=CCN(C(=O)c1ccccc1)c1ccc(OC)cc1,?,?,?,?,i,i
Cc1cccc(NC(=O)CCCN2C(=S)NC(C)(C)CC2C)c1C (centres undefined),i,i,i,i,i,i
CC(C)C1CC(CCNCc2ccc(N(C)C)cc2)(c2ccccc2)CCO1 (centres undefined),i,?,21µM,i,?,?
O=C(CCN1C(=O)c2ccccc2C1=O)N1CCN(Cc2ccccc2)CC1,i,i[9.24 µM],i,i,i,i
O=C(Nc1cc(S(=O)(=O)Nc2ccc(Cl)cc2)ccc1O)c1ccc(S(=O)(=O)N2CCCCCC2)cc1,i,?,i,i,i,?
Cc1cc(C)n(-c2nc(NCC(C)O)c3c4c(sc3n2)CCCC4)n1 (centres undefined),i,i,?,i,i,i
COc1ccc(OC)c(C2=Nn3c(nnc3-c3cc(C)[nH]n3)SC2)c1,i,i,i,i,?,i
COc1ccc(N2CCN(CCCn3c(=S)[nH]c4ncccc4c3=O)CC2)cc1,i,i,6.51µM,i,i,i
Cc1c(C(=O)Nc2ccc(F)c(F)c2)oc2ccc(S(=O)(=O)N3CCCCC3)cc12,i,i,i,i,7.3µM!,?
O=C(Oc1cc(=O)oc2ccccc12)c1ccccc1,16.4µM,16.4µM,5.17µM,4.11µM,i,7.31µM
CCOC(=O)NCc1ccc(S(=O)(=O)Nc2ccccc2C)cc1,i,i,i,i,23µM,i
CCC1CCCCN1S(=O)(=O)c1ccc(C(=O)Nc2nnc(-c3ccccc3Cl)o2)cc1 (centres undefined),?,8.2µM,?,?,?,?
O=C(Nc1cccc(-c2csc(Nc3ccc(Cl)cc3)n2)c1)c1cccc(C(F)(F)F)c1,?,?,?,i,i,4.1µM
Cc1cccc(C(=O)Nc2sc3c(c2C(=O)O)CCCC3)c1,?,i,6.5µM!,i,7.3µM!,?
SMILES,HT1080-NT tox,HT1080 IDH1KD tx,KB-3-1 tox,SW480 rereplic,KB-V1 MDR tox,MCF10A rereplic
N#Cc1nccnc1S(=O)(=O)c1cccs1,21µM,?,i,i,i,?
CC1(C(=O)Nc2ccc3c(c2)OCO3)Cc2c(-c3ccccc3)ccnc2O1 (centres undefined),i,?,?,nt,?,nt
COc1cc2cncc(Cc3ccccc3)c2cc1O,i,i,i,i,i,i
CCCCCCCCN1C(=O)[C@H](CC(=O)NCC23CC4CC(CC(C4)C2)C3)C[C@@]2(C(=O)OCC)CCCC=C12,i,i,16µM,nt,i,nt
COCCOC(=O)C1=C(N)Oc2c(oc(CO)cc2=O)C1c1ccccc1F (centres undefined),i,i,?,i,i,i
CCN(Cc1ccccc1)C(=O)C1CCN(Cc2sccc2C)CC1,i,i,i,29µM,?,i
Cc1ccc(S(=O)(=O)N(C)c2ccc(OCC(=O)Nc3nc4ccccc4s3)cc2)cc1,i,?,?,i,2.9µM,i
CCOc1ccc(-c2[nH]ncc2-c2ccc(OC)c(OC)c2)c(O)c1,6.31µM,2.24µM,?,2.59µM,3.66µM,?
COc1ccc2[nH]c(=O)c(CN(c3ccc(C)c(C)c3)S(C)(=O)=O)cc2c1,i,i,i,i,i,i
CCCc1nc2c3ccccc3ccn2c1Cc1cccc(Cl)c1,26µM,?,i,nt,i,nt
C#Cc1ccc([C@H]2C=C(C(=O)N3CCN(Cc4ccccc4)CC3)O[C@@H](OCc3ccc(CO)cc3)C2)cc1,?,i,i,i,i,?
Cc1ccc(S(=O)(=O)N(C)c2ccc(OCC(=O)Nc3nc(-c4ccccc4)cs3)cc2)cc1,i,i,i,i,i,?
O=C(CSc1nc2ncc(Br)cc2[nH]1)Nc1ccccc1-c1ccccc1,?,?,i,i,?,26µM
CCCCc1c(-c2ccccc2F)ncn1CCc1ccccc1OC,?,?,?,nt,15µM,nt
COc1ccc(-c2cc(C(=O)NCCCN3CCOCC3)c3cc(C(C)C)ccc3n2)cc1,i,i,i,i,i,i
O=C(Nc1ccc(Cl)cc1)C1CCCCN1S(=O)(=O)c1ccccc1 (centres undefined),?,?,23µM,?,3.7µM,?
C/C=C/c1ccc(OCC(=O)N(C)CC(=O)Nc2ccc(F)cc2)c(OC)c1,i,i,i,i,16µM,i
COc1cc(/C=N/n2cnc3scc(-c4cccs4)c3c2=O)cc(OC)c1OC,?,?,4.6µM,?,?,i
Cn1nc(-c2ccccc2F)c2cc(C(=O)NCc3ccccc3Cl)sc21,nt,nt,i,nt,i,nt
O=C(Nc1ccc2nc3n(c(=O)c2c1)CCCC3)c1cccnc1Cl,i,i,i,i,i,i
Nc1cnn(C2OC(CO)C(O)C2O)c(=O)n1 (centres undefined),i,i,2.31µM,i,4.11µM,i
